About 83,000 compounds went through this panel and 20% of them were active in at least one assay; those are over-represented in the sample as a whole.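 Single-concentration screen, 48 h exposure, 96-well plates. Endpoint: percent growth. Below 10 = active.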 A number with no mark means an inactive call. Active and inactive are the calls of the source.
How the values were obtained:
Test in all cases: NCI-60 one-dose screen, 48 h (100 = growth as untreated, 0 = no growth, -100 = all killed)
Conditions in all cases: 10 µM
[1] = test system: BT-549 breast
[2] = test system: MDA-MB-435 melanoma
[3] = test system: SW-620 colon
[4] = test system: MCF7 breast
[5] = test system: HCT-116 colon
[6] = test system: HCC-2998 colon
[7] = test system: KM12 colon

Compound	growth [1]	growth [2]	growth [3]	growth [4]	growth [5]	growth [6]	growth [7]
CN(C)C(=S)N/N=C\C=N/NC(=S)N(C)C	81%	67%	64.1%	12%	0.438% (active)	80.4%	81.5%
COc1cc(-c2cc(C(=O)N3CCN(C(=O)c4ccccc4NCc4ccco4)CC3)nc3cc(-c4ccccc4)nn23)cc(OC)c1OC	35.6%	-34.6% (active)	14.2%	16.3%	20%	66.3%	13.1%
CCOC(=O)C(=Cc1ccc(Br)cc1)C(=O)OCC	-43.3% (active)	-4.37% (active)	-71.2% (active)	0.372% (active)	-80.4% (active)	-82.2% (active)	-25.3% (active)
O=C(Nc1ccc(Cl)cc1)N1NC(c2ccc(Cl)cc2)C=C1c1ccccc1 (configuration not stated)	102%	103%	110%	89.6%	104%	97.5%	96.3%
COc1ccc(S(=O)(=O)Nc2c(/C=C\c3cc(OC)c(OC)c(OC)c3)ccc(OC)c2O)cc1	40.6%	-39.4% (active)	23.4%	10.9%	-6.66% (active)	13.3%	-4.97% (active)
Cn1c([N+](=O)[O-])cnc1/C=C1\Oc2ccc(Cl)cc2C1=O	-35.7% (active)	-62.7% (active)	-61.6% (active)	1.32% (active)	-46.6% (active)	-58.6% (active)	-37% (active)
O=c1cc(-c2ccccc2)[nH]n1-c1nc2ccccc2[nH]1	75.8%	51.1%	31.6%	42.7%	32.1%	59.3%	38%
COc1ccc(OC)c(NC(=O)c2sc3nc4c(cc3c2N)C(=O)CCC4)c1	93.7%	28.4%	82.3%	81.3%	97%	78.6%	74.8%
COc1ccc(Cn2c(C(N)=O)cc3c2-c2nc(N)ncc2CCC3)cc1	109%	97.2%	91.3%	92.7%	101%	104%	97.5%
CC12O[C@H](C[C@@H](O)[C@H]1O)n1c3ccccc3c3c4c(c5c6ccccc6n2c5c31)C(=O)N(CCCN)C4=O	72.9%	32.5%	20.4%	12.2%	13.4%	44.8%	38%
Cn1c(C(N)=O)cc2c1-c1nc(Nc3ccccc3)ncc1CCC2	33.7%	45%	57.2%	38.7%	25.8%	73.1%	7.9% (active)
Cc1ccc(N=Nc2c(N)nc(N)[nH]c2=O)cc1C	98.5%	95.1%	102%	94.4%	96.8%	113%	111%
C=C(NC(=O)C(=C)NC(=O)c1csc(C2=NC3c4csc(n4)C4NC(=O)c5csc(n5)C(C(C)(O)C(C)O)NC(=O)C5CSC(=N5)/C(=C/C)NC(=O)C(C(C)O)NC(=O)c5csc(n5)C3(CC2)NC(=O)C(C)NC(=O)C(=C)NC(=O)C(=C)NC(=O)C(C(C)C)NC2C=Cc3c(C(C)O)cc(nc3C2O)C(=O)OC4C)n1)C(N)=O (configuration not stated)	-35.1% (active)	-65.2% (active)	-8.45% (active)	19.8%	-49.5% (active)	-57.2% (active)	-88.1% (active)
CC(=O)CSC(C)=O	105%	96.5%	101%	93%	98%	110%	107%
COc1ccc(-c2nn(-c3cccc(NC(=O)c4ccc(N5CCOCC5)c(C(F)(F)F)c4)c3)cc2-c2ccncc2)cc1Cl	67.9%	30%	83.3%	53%	55.5%	67.6%	43.7%
Clc1ccc(Sc2nc(NC3CC3)nc(Sc3ccc(Cl)cc3)n2)cc1	104%	87.8%	83.3%	72%	53.7%	90.2%	76.6%
COc1ccc(-c2cc(/C=C3\C(=O)Nc4ccc(OC)cc43)[nH]n2)cc1	61.5%	-25.1% (active)	19.3%	7.36% (active)	25.3%	52.8%	8.99% (active)
Nc1c(C(=O)Nc2ccccc2Cl)sc2nc3c(cc12)C(=O)CCC3	61.2%	-53.3% (active)	29%	16.1%	76.5%	63.2%	28.5%

Compound	growth [1]	growth [2]	growth [3]	growth [4]	growth [5]	growth [6]	growth [7]
O=C1CC[C@@H]2CCCC[C@@H]2C1	136%	103%	108%	97.2%	104%	112%	112%
O=C(N/N=C\c1cc(Cl)ccc1[N+](=O)[O-])c1ccco1	101%	100%	102%	57%	113%	103%	102%
ClCC#CCSc1ncnc2c1ncn2CC#CCCl	27.5%	0.673% (active)	2.37% (active)	20.2%	-49% (active)	-24.9% (active)	6.96% (active)
CSc1cc(SC)ncn1	104%	115%	103%	97.8%	102%	111%	108%
CCCCN(CCCC)CCCCCCCCC(O)c1cc2ccccc2c2ccccc12 (configuration not stated)	67.5%	67.3%	66.6%	28.7%	22.7%	61.5%	40.9%
Cc1cccc(NC2=C(C#N)C(=O)NC3(CCCC3)S2)c1	102%	101%	103%	89.8%	105%	95.8%	104%
COc1ccc2c(c1)C(=O)c1c-2c(OCCN2CCCCC2)nc2ccc(OC)cc12	51.3%	23.9%	8.07% (active)	9.47% (active)	7.15% (active)	39.8%	29.2%
CCOC(=O)c1ccc(NC(=O)Nc2ncc(Cl)cc2Cl)cc1	106%	90.8%	102%	97.8%	83.9%	96.2%	102%
O=C1Nc2ccccc2C1=NC1CCCCC1	96.1%	106%	105%	98%	105%	107%	95.9%
COc1ccc(Cl)cc1C(=O)Nc1nc2ccc(Cl)cc2s1	97.7%	97.6%	101%	41.7%	53.2%	102%	94.8%
CCCCCC(=O)c1ccc(OCCCN2CCN(C(=O)OCC)CC2)cc1	91.4%	98.8%	93.2%	93%	75.6%	96.9%	94.4%
Cc1cccc(Cl)c1NC(=O)c1ccc2nc(NC(=O)NC3CCN(C)CC3)sc2c1	98.2%	82.9%	98.4%	94%	81.9%	105%	105%
Clc1ccc(/C=C2\CCCC3=C2N=C2SC=NN2C3c2ccc(Cl)cc2)cc1 (configuration not stated)	117%	76.7%	94.1%	23.7%	5.7% (active)	77.2%	83.9%
Cc1cc(=O)[nH]c(N/N=C/c2ccccc2O)n1	101%	72.1%	56.5%	4.95% (active)	8.06% (active)	54.3%	51.2%
O=C(Nc1cccc(Cl)c1)Nc1nccs1	90.1%	62%	103%	57.8%	94%	89.7%	81.2%
COc1cc(-c2nc(-c3nnc(-c4ccc(F)c(Cl)c4)o3)c3ccccn23)cc(OC)c1OC	2.74% (active)	49.8%	58.7%	15.5%	-31.5% (active)	64.1%	5.68% (active)
COc1ccc(N=C2C(=Nc3ccc(OC)cc3)N(c3ccc(N(C)C)cc3)C(=S)N2c2ccc(OC)cc2)cc1	75.1%	86.5%	94.7%	84.9%	81.6%	105%	86.8%
CCn1cc(C(=O)O)c(=O)c2cnc(N3CCCC3)nc21	104%	94.2%	106%	103%	96.9%	107%	108%
